Source: PubChem BioAssay (Tox21)
Records with an inconclusive call do not appear. Active and inactive are the calls of the source. Unless noted, calls come from the whole dose curve; as a rule, active = well fitted curve in the direction sought with a large enough effect in the repeat runs; inconclusive = weak or mixed curves; inactive = no such curve, though single readings can be large; an effect the other way counts as inactive or inconclusive.

How the values were obtained:
[1] = target: Estrogen receptor beta (Homo sapiens) (UniProt Q92731); assay: qHTS assay to identify small molecule agonists of the estrogen receptor beta (ER-beta) signaling pathway (AID 1259377; active = well fitted activation curve with a large enough effect in the signal ratio in the repeat runs, not every such curve was filed as active; the % refers to the signal ratio)
Outline: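 Measured by fluorescence intensity from a B/G FRET beta-lactamase substrate (2 h, room temperature) in ER-beta-UAS-bla HEK293T cells treated with DMSO-dissolved compounds for 16 hr at 37C and 5% CO2.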

[2] = target: Estrogen receptor beta (Homo sapiens) (UniProt Q92731); assay: qHTS assay to identify small molecule antagonists of the estrogen receptor beta (ER-beta) signaling pathway (AID 1259378; active = well fitted inhibition curve with a large enough effect in the signal ratio in the repeat runs, not every such curve was filed as active; the % refers to the signal ratio)
Outline: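 Antagonist mode: compounds added to beta-lactamase reporter HEK293T ER-beta-UAS cells stimulated with E2 (1nM final), 16 hr at 37C. LiveBLAzer B/G FRET substrate, 2 hours room temperature, fluorescence read-out.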

[3] = qHTS assay to identify small molecule agonists of the androgen receptor (AR) signaling pathway in the presence of an antagonist - cell viability counter screen (AID 1259379);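 note: MDA-kb2 human breast cancer cells carrying an MMTV luciferase reporter; series mostly up to about 92 µM; nearly all actives have a fitted effect of over 25% in size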
Outline: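 MDA-kb2 human breast carcinoma cells (stable MMTV-luciferase, AR/GR responsive) were seeded 3,000 cells/well, pre-incubated 5 hr at 37C without CO2, then given 3.0uM nilutamide and compounds at 15 concentrations for 16 hr. Viability was read by CellTiter-Fluor fluorescence.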

[4] = qHTS assay to identify small molecule agonists of the estrogen receptor beta (ER-beta) signaling pathway - cell viability counter screen (AID 1259380); note: nearly all actives have a fitted effect of over 30% in size
Outline: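 ER-beta-UAS-bla HEK293T cells in medium with 2% charcoal-stripped FBS were preincubated 6 hr at 37C, dosed with compound in DMSO for 16 hr, then after the bla read, CellTiter-Glo was added for 30 min at room temperature; luminescence recorded.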

[5] = qHTS assay to identify small molecule agonists or antagonists of the thyroid stimulating hormone receptor (TSHR) signaling pathway - wild type cell line counter screen (AID 1259384; calls by dose curve)
Outline: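 Counter screen in untransfected Hek293: compounds (15-point titration, triplicate) plus phosphodiesterase inhibitor Ro20-1724 added after 18 h plating; 30 min RT. Intracellular cAMP via competitive d2/cryptate immunoassay, 1 h incubation.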

[6] = target: Thyrotropin receptor (Homo sapiens) (UniProt P16473); assay: qHTS assay to identify small molecule antagonists of the thyroid stimulating hormone receptor (TSHR) signaling pathway (AID 1259385; calls by dose curve; note: nearly all actives have a fitted effect of over 20% in size)
Outline: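 Antagonist mode: compound-treated TSHR-expressing HEK293 cells were stimulated with 1.5 ng/mL TSH (final) in presence of Ro20-1724 for 30 min at RT. HTRF cAMP detection after 1 h; each compound tested at 15 concentrations, triplicate.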

[7] = qHTS assay to identify small molecule agonists of the estrogen receptor alpha (ER-alpha) signaling pathway in the presence of an antagonist - cell viability counter screen (AID 1259386);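 note: series mostly up to about 92 µM; cells exposed to compounds for 22 h at 37 °C before the viability read; nearly all actives have a fitted effect of over 30% in size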
Outline: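 VM7Luc4E2 cells (endogenous full-length ER-alpha, 4×ERE-luciferase) were held 5 days in phenol red-free medium with 10% charcoal-stripped FBS, plated, then given 10.0nM ICI-182,780 and compounds at 15 concentrations for 22hr at 37C; viability read by CellTiter-Fluor fluorescence.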

[8] = target: Progesterone receptor (Homo sapiens) (UniProt P06401); assay: qHTS assay to identify small molecule agonists of the progesterone receptor (PR) signaling pathway (AID 1346784; calls by dose curve; note: nearly all actives have a fitted effect of over 30% in size)
Outline: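 The screen uses PR-UAS-bla HEK 293T cells in charcoal-stripped serum (2%). Compounds are applied for 16 hr at 37C after a 6 hr pre-incubation, and reporter activity is detected with a FRET beta-lactamase substrate after 2 hr at room temperature.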

[9] = target: Progesterone receptor (Homo sapiens) (UniProt P06401); assay: qHTS assay to identify small molecule antagonists of the progesterone receptor (PR) signaling pathway (AID 1346795; active = well fitted inhibition curve with a large enough effect in the signal ratio in the repeat runs, not every such curve was filed as active; the % refers to the signal ratio)
Outline: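 After 6 hr plating at 37C in 2% stripped-serum medium, PR-UAS-bla HEK293T cells got compounds, then 1 nM R5020. Sixteen hours later, LiveBLAzer substrate was applied for 2 hr at room temperature and fluorescence was recorded.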

[10] = qHTS assay to identify small molecule antagonists of the progesterone receptor (PR) signaling pathway - cell viability counter screen (AID 1346798); note: series mostly up to about 92 µM; nearly all actives have a fitted effect of over 50% in size
Outline: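 Viability was determined by ATP-based luminescence (CellTiter-Glo) in PR-UAS-bla HEK293T cells cultured in 2% charcoal-stripped serum and incubated 16 hr with compounds under R5020 stimulation.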

[11] = qHTS assay to identify small molecule agonists of the progesterone receptor (PR) signaling pathway - cell viability counter screen (AID 1346799; calls by dose curve; note: nearly all actives have a fitted effect of over 45% in size)
Outline: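 Viability was scored by ATP luminescence (CellTiter-Glo, 30 min, room temperature) in the same wells used for the reporter readout, after 16 hr compound exposure of PR-UAS-bla HEK293T cells.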

[12] = qHTS assay to identify small molecule antagonists of the TGF-beta/Smad signaling pathway - cell viability counter screen (AID 1346824); note: nearly all actives have a fitted effect of over 50% in size
Outline: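 Cytotoxicity counter-screen run in the same wells as the beta-lactamase Smad reporter read: CellTiter-Glo luminescence after 30 min at room temperature. HEK 293T SBE-bla cells had 5 hr compound exposure at 37 C with TGF-beta1 (0.25 ng/mL stock).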

[13] = qHTS assay to identify small molecule agonists of the TGF-beta/Smad signaling pathway - cell viability counter screen (AID 1346829); note: top concentration of the series differs between compounds; nearly all actives have a fitted effect of over 45% in size
Outline: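 Here the cytotoxicity of library compounds is measured in SBE-bla HEK 293T cells treated for 5 hr, using CellTiter-Glo added to wells already read for the beta-lactamase reporter.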

[14] = qHTS assay to identify small molecule agonists of the TGF-beta/Smad signaling pathway (AID 1346859; active = well fitted activation curve with a large enough effect in the signal ratio in the repeat runs, not every such curve was filed as active; the % refers to the signal ratio; note: series mostly up to about 77 µM)
Outline: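 Dual-wavelength fluorescence (460/530 nm emission) quantified beta-lactamase expression under the Smad binding element in HEK 293T cells following 5 hr compound treatment at 37 C.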

[15] = target: Thyrotropin-releasing hormone receptor (Homo sapiens) (UniProt P34981); assay: qHTS assay to identify small molecule agonists of the thyrotropin-releasing hormone receptor (TRHR) signaling pathway (AID 1346891; calls by dose curve; note: series mostly up to about 58 µM)
Outline: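 Kinetic fluorescence (3 min, 1 s intervals) reported intracellular calcium after compound transfer onto TRHR-Hek293 cells pre-loaded with dye for 2 h at 37 °C.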

[16] = Human pregnane X receptor (PXR) small molecule agonists, qHTS cell viability counter screen (AID 1346977); note: nearly all actives have a fitted effect of over 50% in size
Outline: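 HepG2 cells stably carrying the PXR-Luc reporter are cultured with 5% charcoal-stripped FBS and treated with compounds for 24hr. CellTiter-Fluor is added at 23hr and fluorescence is read after 1hr.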

[17] = qHTS assay to identify small molecule antagonists of the estrogen receptor beta (ER-beta) signaling pathway - cell viability counter screen (AID 1259382);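 note: HEK293T cells carrying ER-beta-UAS-bla reporter stimulated with estradiol; series mostly up to about 92 µM; nearly all actives have a fitted effect of over 55% in size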
Outline: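 ER-beta-UAS-bla HEK293T cells (2,000/well, 2% charcoal-stripped FBS) were pre-incubated 6 hr at 37C, then given compound plus 1nM final 17-beta-estradiol for 16 hr. Viability was read in the same wells by CellTiter-Glo luminescence after 30 min at room temperature.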

[18] = target: Thyrotropin-releasing hormone receptor (Homo sapiens) (UniProt P34981); assay: qHTS assay to identify small molecule antagonists of the thyrotropin-releasing hormone receptor (TRHR) signaling pathway (AID 1346877; active = well fitted inhibition curve with a large enough effect in the repeat runs, not every such curve was filed as active; note: series mostly up to about 51 µM)
Outline: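 TRHR-expressing HEK293 cells were seeded, cultured 18 h at 37 °C, then loaded with calcium dye for 2 h. Compounds were pre-incubated 5 min at room temperature before 1 nM TRH (final) was added, and kinetic fluorescence was recorded for 3 min.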

[19] = target: Estrogen receptor (Homo sapiens) (UniProt P03372); assay: qHTS assay to identify small molecule agonists of the estrogen receptor alpha (ER-alpha) signaling pathway in the presence of an antagonist (AID 1259383; calls by dose curve; note: top concentration of the series differs between compounds; nearly all actives have a fitted effect of over 15% in size)
Outline: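 VM7Luc4E2 cells (endogenous full-length ER-alpha, 4×ERE-luciferase) were precultured 5 days in phenol red-free medium with 10% charcoal-stripped FBS, given 10.0nM ICI-182,780 (final), then treated with compounds at 15 concentrations for 22hr at 37C; luminescence read with ONE-Glo.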

Measured: Potency

Progesterone receptor (Homo sapiens), sequence (P06401 whole entry, looked up): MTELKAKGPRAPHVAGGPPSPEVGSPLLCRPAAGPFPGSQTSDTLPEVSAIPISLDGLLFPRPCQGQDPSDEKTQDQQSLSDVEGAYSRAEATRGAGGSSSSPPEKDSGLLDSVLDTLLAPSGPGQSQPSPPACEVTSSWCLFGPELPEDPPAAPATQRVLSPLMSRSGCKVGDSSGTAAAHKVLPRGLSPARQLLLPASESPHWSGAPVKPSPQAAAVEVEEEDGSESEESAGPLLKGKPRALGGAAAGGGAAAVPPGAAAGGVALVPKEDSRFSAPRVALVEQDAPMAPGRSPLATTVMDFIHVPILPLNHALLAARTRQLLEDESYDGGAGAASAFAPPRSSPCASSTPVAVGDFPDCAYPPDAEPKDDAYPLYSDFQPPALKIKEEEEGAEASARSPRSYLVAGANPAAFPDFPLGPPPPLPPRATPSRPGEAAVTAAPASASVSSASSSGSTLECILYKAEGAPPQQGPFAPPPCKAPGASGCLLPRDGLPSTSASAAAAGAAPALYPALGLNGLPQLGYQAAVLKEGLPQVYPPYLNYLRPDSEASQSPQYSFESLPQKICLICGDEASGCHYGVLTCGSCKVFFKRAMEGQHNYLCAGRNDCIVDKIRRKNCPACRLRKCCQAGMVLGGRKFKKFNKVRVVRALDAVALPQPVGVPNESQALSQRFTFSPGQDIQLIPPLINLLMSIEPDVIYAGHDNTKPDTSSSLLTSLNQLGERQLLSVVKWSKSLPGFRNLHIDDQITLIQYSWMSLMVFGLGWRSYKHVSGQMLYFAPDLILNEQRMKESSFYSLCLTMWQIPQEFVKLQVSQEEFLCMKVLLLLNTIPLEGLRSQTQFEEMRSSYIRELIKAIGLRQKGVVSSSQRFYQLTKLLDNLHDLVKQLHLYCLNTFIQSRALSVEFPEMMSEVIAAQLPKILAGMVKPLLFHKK
Thyrotropin receptor (Homo sapiens), sequence (P16473 whole entry, looked up): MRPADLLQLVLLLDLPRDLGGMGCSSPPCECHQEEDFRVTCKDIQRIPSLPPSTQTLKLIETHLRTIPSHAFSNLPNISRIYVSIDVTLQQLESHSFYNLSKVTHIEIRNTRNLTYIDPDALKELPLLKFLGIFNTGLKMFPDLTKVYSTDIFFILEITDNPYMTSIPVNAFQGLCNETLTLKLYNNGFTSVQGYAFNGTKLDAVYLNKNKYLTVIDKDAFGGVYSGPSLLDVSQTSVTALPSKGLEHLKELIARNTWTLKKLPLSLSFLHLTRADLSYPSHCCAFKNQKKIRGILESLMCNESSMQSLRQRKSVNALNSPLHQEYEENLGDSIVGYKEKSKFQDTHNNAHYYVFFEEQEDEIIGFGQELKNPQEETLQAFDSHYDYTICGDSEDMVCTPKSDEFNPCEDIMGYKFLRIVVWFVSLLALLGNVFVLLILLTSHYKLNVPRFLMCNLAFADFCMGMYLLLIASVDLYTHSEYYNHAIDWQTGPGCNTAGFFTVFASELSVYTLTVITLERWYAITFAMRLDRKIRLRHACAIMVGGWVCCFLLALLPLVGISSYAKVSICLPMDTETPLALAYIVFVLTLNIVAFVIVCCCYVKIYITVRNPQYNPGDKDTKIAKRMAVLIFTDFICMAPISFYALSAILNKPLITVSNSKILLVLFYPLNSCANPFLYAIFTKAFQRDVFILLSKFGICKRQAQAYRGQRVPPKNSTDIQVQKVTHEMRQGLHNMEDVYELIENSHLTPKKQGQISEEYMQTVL
Estrogen receptor beta (Homo sapiens), sequence (Q92731 whole entry, looked up): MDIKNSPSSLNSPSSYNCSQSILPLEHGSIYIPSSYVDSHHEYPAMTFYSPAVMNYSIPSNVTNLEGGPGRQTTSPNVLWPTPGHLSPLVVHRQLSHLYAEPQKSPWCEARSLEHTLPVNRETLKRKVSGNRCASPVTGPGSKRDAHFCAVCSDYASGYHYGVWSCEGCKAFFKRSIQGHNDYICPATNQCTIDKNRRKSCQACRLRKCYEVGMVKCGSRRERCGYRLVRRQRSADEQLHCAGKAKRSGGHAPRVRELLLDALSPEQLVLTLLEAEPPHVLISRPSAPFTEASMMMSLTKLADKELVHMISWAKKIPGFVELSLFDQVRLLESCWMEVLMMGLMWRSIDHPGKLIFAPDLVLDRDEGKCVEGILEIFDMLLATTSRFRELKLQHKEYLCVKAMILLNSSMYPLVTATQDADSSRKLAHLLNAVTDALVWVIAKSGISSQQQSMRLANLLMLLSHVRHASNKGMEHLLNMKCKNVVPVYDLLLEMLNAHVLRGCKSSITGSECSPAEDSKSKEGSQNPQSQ
Thyrotropin-releasing hormone receptor (Homo sapiens), sequence (P34981 whole entry, looked up): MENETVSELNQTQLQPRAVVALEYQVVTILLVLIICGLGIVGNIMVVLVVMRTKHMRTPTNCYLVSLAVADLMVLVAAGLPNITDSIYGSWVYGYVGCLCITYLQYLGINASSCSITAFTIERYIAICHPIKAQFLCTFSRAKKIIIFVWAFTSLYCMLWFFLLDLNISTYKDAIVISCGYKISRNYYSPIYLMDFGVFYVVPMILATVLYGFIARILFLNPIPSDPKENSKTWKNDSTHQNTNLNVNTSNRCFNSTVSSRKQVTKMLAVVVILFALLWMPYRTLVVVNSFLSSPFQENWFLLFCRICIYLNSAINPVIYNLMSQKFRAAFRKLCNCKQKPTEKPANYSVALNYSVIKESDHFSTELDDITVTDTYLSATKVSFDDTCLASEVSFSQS
Estrogen receptor (Homo sapiens), sequence (P03372 whole entry, looked up): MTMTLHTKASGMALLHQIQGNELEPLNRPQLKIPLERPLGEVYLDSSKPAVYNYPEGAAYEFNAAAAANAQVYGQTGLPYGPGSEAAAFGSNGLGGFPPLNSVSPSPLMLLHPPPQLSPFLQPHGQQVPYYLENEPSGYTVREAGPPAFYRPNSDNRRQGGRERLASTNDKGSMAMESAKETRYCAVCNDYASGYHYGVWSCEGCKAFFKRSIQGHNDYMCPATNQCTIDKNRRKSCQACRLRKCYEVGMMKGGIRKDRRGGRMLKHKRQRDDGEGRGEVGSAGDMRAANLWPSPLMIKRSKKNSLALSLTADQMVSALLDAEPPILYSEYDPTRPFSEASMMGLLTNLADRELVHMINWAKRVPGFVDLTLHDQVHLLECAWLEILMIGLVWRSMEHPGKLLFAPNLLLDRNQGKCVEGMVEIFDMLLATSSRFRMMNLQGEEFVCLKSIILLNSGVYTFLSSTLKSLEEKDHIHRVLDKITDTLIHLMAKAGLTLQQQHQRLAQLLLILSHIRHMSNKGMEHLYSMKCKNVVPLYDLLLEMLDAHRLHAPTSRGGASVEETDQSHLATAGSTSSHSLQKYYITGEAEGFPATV

CCCCOCCOC(=O)CCCCCCCCC(=O)OCCOCCCC
not listed: [17] | [18] | [19]
inactive: all other assays above

NC(=O)N1c2ccccc2CC(=O)c2ccccc21
not listed: [10] | [15] | [17] | [18] | [19]
inactive: all other assays above

O=C(O)CNC(=O)c1ccccc1
not listed: [10] | [12] | [15] | [16] | [19]
inactive: all other assays above

CCO[Si](OCC)(OCC)c1ccccc1
not listed: [8] | [10] | [15] | [17] | [19]
inactive: all other assays above

CC(C)CC(C)(N)C#N (stereo unspecified)
not listed: [6] | [8] | [10] | [15] | [19]
inactive: all other assays above

C=C(C)C(=O)OCCOCCOCCOCCOC(=O)C(=C)C
not listed: [9] | [10] | [16] | [19]
inactive: all other assays above

C=CC(=O)OCCCl
not listed: [10] | [12] | [17]
inactive: all other assays above

CN1C(C)(C)CC(O)CC1(C)C
not listed: [15] | [17] | [18]
inactive: all other assays above

CN1CC(=O)N/C1=N/C(=O)Nc1cccc(Cl)c1
not listed: [10] | [18] | [19]
inactive: all other assays above

CCCCCCCCN1CCCC1=O
not listed: [6] | [10] | [12] | [19]
inactive: all other assays above

CCCc1ncc(C[n+]2ccccc2C)c(N)n1
not listed: [5] | [6] | [8] | [19]
inactive: all other assays above

CC(=O)OCC(=O)[C@@]1(O)[C@H](C)C[C@H]2[C@@H]3CCC4=CC(=O)C=C[C@]4(C)[C@@]3(F)[C@@H](O)C[C@@]21C
not listed: [8] | [9] | [11] | [19]
inactive: all other assays above

C[C@H]1[C@H](NC(=O)/C(=N/OC(C)(C)C(=O)O)c2csc(N)n2)C(=O)N1S(=O)(=O)O (stereo in doubt)
not listed: [6] | [12] | [15] | [18] | [19]
inactive: all other assays above

O=Cc1cccc(Br)c1
not listed: [9] | [12] | [17] | [18] | [19]
inactive: all other assays above

CCCCc1nc(Cl)c(CO)n1Cc1ccc(-c2ccccc2-c2nn[nH]n2)cc1
not listed: [5] | [6] | [10] | [15] | [18] | [19]
inactive: all other assays above
